Measurements from PubChem BioAssay (NCATS).
Inconclusive results are not listed. A call without a number means that no potency is given here. The source made the active and inactive calls. Calls follow the shape of the dose curve; as a rule, active = well fitted inhibition curve with a large enough effect; inconclusive = small, poorly fitted or top-dose-only effect; inactive = flat fitted curve, though single readings scatter.

Experiment: qHTS to identify inhibitors of the type 1 interferon - major histocompatibility complex class I in skeletal muscle: primary screen against the NCATS Pharmaceutical Collection (AID 1347407)
Details: human skeletal muscle cells, IFN-b-induced MHC-I HiBiT luminescence, 24 h; series mostly up to 45.9 µM
In short: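 Immortalized human myoblasts (C25cl48) with HiBiT knocked into endogenous HLA-B*08:01 were stimulated with 4 ng/ml IFN-beta and treated with compounds (8-point, 1:5, top 46 uM final) for 24 h at 37 C; HiBiT lytic luminescence read.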

| SMILES | Potency |
| --- | --- |
| Cc1ccc(C)c(OCCCC(C)(C)C(=O)O)c1 | inactive |
| Cc1cc(C2CCCCC2)n(O)c(=O)c1 | inactive |
| Cc1ccc(C(=O)c2cc(O)c(O)c([N+](=O)[O-])c2)cc1 | inactive |
| CCC[C@@H]1C[C@@H](C(=O)N[C@@H]([C@H]2O[C@H](SC)[C@H](O)[C@@H](O)[C@H]2O)[C@@H](C)O)N(C)C1 | inactive |
| O=C(O)CCNC(=O)c1ccc(N=Nc2ccc(O)c(C(=O)O)c2)cc1 | inactive |
| COCCCN1CCC(NC(=O)c2cc(Cl)c(N)c3c2OCC3)CC1 | inactive |
| CC1Cc2ccccc2N1NC(=O)c1ccc(Cl)c(S(N)(=O)=O)c1 (centres undefined) | inactive |
| Cc1ccc(S(=O)(=O)NC(=O)NN2CC3CCCC3C2)cc1 (centres undefined) | inactive |
| COC(=O)N[C@H](C(=O)N[C@@H](Cc1ccccc1)[C@@H](O)CN(Cc1ccc(-c2ccccn2)cc1)NC(=O)[C@@H](NC(=O)OC)C(C)(C)C)C(C)(C)C | inactive |
| CCCCCCCCOc1ccccc1C(=O)Nc1ccc(C(=O)OCC[N+](C)(CC)CC)cc1 | inactive |
| Nc1cc(C(Cl)=C(Cl)Cl)c(S(N)(=O)=O)cc1S(N)(=O)=O | inactive |
| Cc1cc2cc3c(C)cc(=O)oc3c(C)c2o1 | inactive |
| CCCOc1ccc2nc(NC(=O)OC)[nH]c2c1 | inactive |
| CC(C)Oc1ccc2c(=O)c(-c3ccccc3)coc2c1 | inactive |
| COc1cc2nc(N3CCN(C(=O)C4CCCO4)CC3)nc(N)c2cc1OC (centres undefined) | inactive |
| CCCCC(CC)COC(=O)C(C#N)=C(c1ccccc1)c1ccccc1 (centres undefined) | inactive |
| CC(C)c1ccc2oc3nc(N)c(C(=O)O)cc3c(=O)c2c1 | inactive |
| CCN(CC)CCOc1ccc(Cc2ccccc2)cc1 | inactive |
| CS(=O)(=O)OCCCCOS(C)(=O)=O | inactive |
| O=C(NCC1CCCCN1)c1cc(OCC(F)(F)F)ccc1OCC(F)(F)F (centres undefined) | inactive |

| SMILES | Potency |
| --- | --- |
| CC1=C(C)C(=O)C(C(CCCCCC(=O)O)c2ccccc2)=C(C)C1=O (centres undefined) | inactive |
| Cc1c(C(=O)NN2CCCCC2)nn(-c2ccc(Cl)cc2Cl)c1-c1ccc(Cl)cc1 | inactive |
| Cc1cccc(CN2CCN(C(c3ccccc3)c3ccc(Cl)cc3)CC2)c1 (centres undefined) | inactive |
| COc1cc(OC)c(C(=O)CCCN2CCCC2)c(OC)c1 | inactive |
| CCCCN(CCCC)CCC(O)c1cc2c(Cl)cc(Cl)cc2c2cc(C(F)(F)F)ccc12 (centres undefined) | inactive |
| O=C1CCc2ccc(OCCCCN3CCN(c4cccc(Cl)c4Cl)CC3)cc2N1 | inactive |
| C=CCc1cc(OC)c(O)c(C(=O)NCCO)c1 | inactive |
| c1ccc2[nH]c(-c3cscn3)nc2c1 | inactive |
| CC(S)C(=O)NCC(=O)O (centres undefined) | inactive |
| Nc1ccc(S(N)(=O)=O)cc1 | inactive |
| Cc1cc(=O)c2c(O)c3c(O)cc(=O)c4c3c3c(cc(O)c1c23)C(C)(C)C=4O | inactive |
| NS(=O)(=O)c1cc(C(=O)O)c(NCc2ccco2)cc1Cl | inactive |
| NC(=O)Cc1cccc(C(=O)c2ccccc2)c1N | inactive |
| Nc1cccc2c1CN(C1CCC(=O)NC1=O)C2=O (centres undefined) | inactive |
| CCOC(=O)c1c(C)n(C)c2ccc(O)cc12 | inactive |
| O=C(NC(Cc1cc(=O)[nH]c2ccccc12)C(=O)O)c1ccc(Cl)cc1 (centres undefined) | inactive |
| Cc1cccc(C)c1OCC(=O)N[C@@H](Cc1ccccc1)[C@@H](O)C[C@H](Cc1ccccc1)NC(=O)[C@H](C(C)C)N1CCCNC1=O | inactive |
| Oc1ccc(OCc2ccccc2)cc1 | inactive |
| COC1=C(OC)C(=O)C(CCCCCCCCCCO)=C(C)C1=O | inactive |
